The results in this text go back to ChEMBL document CHEMBL3988442, “University of Dundee, Small-Polar-MMV Screening Library” (2021).

The test relates to Plasmodium falciparum. The test is described as follows: Plasmodium falciparum sporozoite viability assay. Type of test: functional, organism-based. The arrangement: scale not given: in the data most compounds retested in dose-response had high values.

“And” between values parts separate entries of the source, which are not always exact repeats. Equal entries are not always repeated. The campaign covered roughly 34,000 compounds. About 290 (0.85%) showed an effect of 50% or more. The sample holds strong results, similar compounds and a random draw of the others, so the mix is not that of the screen.

Regarding `CN(C)c1ncc(-c2cccc(F)c2)c(C2CNCCO2)n1.Cl` (centres undefined), the “Percent Effect” value came to 2.337%.

Consider `Cc1cccc(Nc2cc(C3CCCN(CC(N)=O)C3)ccn2)n1.O=CO.O=CO` (centres undefined), for which the “Percent Effect” value (10 mM as filed; unlikely as a test dose) is 98.38% and 92.39% and 79.92%. In the case of `Cn1ncc2c1CCCC2NCc1ccc(Cl)s1` (centres undefined), where the note is “10 mM as filed; unlikely as a test dose”, the “Percent Effect” value is -1.156% and -7.705% and -11.46%. With `CC(=O)N1CCC(c2ccnc(Nc3ccc(C)cn3)n2)C1` (centres undefined), for the setting “10 mM as filed; unlikely as a test dose”, the “Percent Effect” value is -6.604% and -1.275% and 4.318%. Regarding `COc1ccccc1CN1CCC2(CCC(C(=O)N(C)C)O2)CC1` (centres undefined), the “Percent Effect” value is listed as 9.72%. Still for that read-out and setting: as for `COCCS(=O)(=O)N(Cc1cscn1)c1ccccc1`, the figure is 1.643%. Consider `Cl.NC[C@H]1CC[C@H](c2c(C(N)=O)sc3ccccc32)CC1`, for which the “Percent Effect” value is on record as -7.353%. Turning to `CCn1cc(C(=O)N2CCOC(c3nc(-c4cccs4)no3)C2)cn1` (centres undefined), for the setting “10 mM as filed; unlikely as a test dose”, the “Percent Effect” value is 66.92% and 76% and 54.9%. As to `O=C(c1ccc(-n2cccn2)nc1)N1CCC(c2ccn[nH]2)C1` (centres undefined), the “Percent Effect” value was -0.6869%. On to `c1cncc(CN2CCCC3(COCCN(c4cncnc4)C3)C2)c1` (centres undefined), for which the “Percent Effect” value stood at -1.976%. `CSc1cc2c(cc1NC(=O)NCC(=O)N(C)C)OCCO2`: for the setting “10 mM as filed; unlikely as a test dose”, the “Percent Effect” value is -16.92% and -17.04% and -26.51%.

Take `COc1ccc(-c2cnc(N(C)C)nc2C2CNCCO2)cc1.Cl` (centres undefined): the “Percent Effect” value was 3.932%. Consider `CCn1cnnc1CNC(=O)N1CCC(CN2CCCCCC2)CC1`, for which the “Percent Effect” value was 4.778%. The same measure, in the same setting: the value for `Cc1cnn(CC2CN(CC(=O)Nc3ccnn3C(C)C)CCO2)c1` (centres undefined) was 2.692%.

As to `CC(C)COCc1cncc2c1CCN(C(=O)c1cscn1)C2.O=C(O)C(F)(F)F`, the “Percent Effect” value is listed as 5.063%. Same read-out and setting: the value for `O=C(O)c1ccccc1-c1ccc(CN2CCOCC2)cn1` was 6.918%; that for `CC(C)Oc1ccc(CNC(=O)NCC(C)(C)C(N)=O)cc1F` was -18.14%; that for `CN(C)CCNC(=O)c1cc(-c2cnc(N(C)C)nc2)cn1CC1CC1` was 2.417%.

For the compound `CNCC(=O)N[C@H]1CN(c2nc(C)c3c(n2)CCCC3)C[C@@H]1C1CC1`, where the note is “10 mM as filed; unlikely as a test dose”, the “Percent Effect” value was 74.85% and 85.09%. On the same count and under the same terms, the value for `CN1CCN(S(=O)(=O)c2ccc(Cl)c(Cl)c2)c2cnccc21` was -22.78% and -8.887%. With `O=C(c1ccc[nH]1)N1C[C@H]2CN(Cc3cccc(F)c3)C(=O)[C@H]2C1`, the “Percent Effect” value turned out to be 12.11%. Turning to `Cn1cnc2c1CCN(Cc1csc(-c3ccccc3F)n1)C2`, under “10 mM as filed; unlikely as a test dose”, the “Percent Effect” value was 76.94% and 88.44% and 75.64%. In the case of `CN(C)C(=O)N1CCN(Cc2cnc(-c3ccsc3)s2)CC1`, the “Percent Effect” value was determined as -10.41%.

Turning to `COc1ccc(C(CO)NC(=O)Nc2cccc(C#N)c2)cc1` (centres undefined), the “Percent Effect” value (10 mM as filed; unlikely as a test dose) is 6.223% and 12.91% and -11.88%. Take `O=C(c1cc(=O)c(OCc2ccccc2)co1)N1CCSCC1`: the “Percent Effect” value is recorded as -8.629%. The same measure, in the same setting: the value for `CN1CCN(Cc2cn3c(n2)CN(C2CCOCC2)CC3)CC1.O=C(O)C(F)(F)F.O=C(O)C(F)(F)F.O=C(O)C(F)(F)F` was 10.57%; that for `Cc1nc(CN2CCC2(CCCc2ccccn2)C(=O)N(C)C)co1` (centres undefined) was 12.32%; that for `CN(C)c1ncc(-c2ccc(F)cc2)c(C2CNCCO2)n1.Cl` (centres undefined) was 8.117%. The same measure, in the same setting: as for `Cc1nc2ccccc2nc1CN1CCOC(Cn2cccn2)C1` (centres undefined), the figure is 6.321%; as for `O=C(NCc1ccccc1F)N1CCC(C2OCCO2)CC1`, 0.1127%; as for `COC1COC2(CCN(CC3CCOCC3)CC2)C1.O=C(O)C(F)(F)F` (centres undefined), 2.7%.

Turning to `O=C(Nc1ccccc1)N1CCc2nc(C(=O)N3CCCC3)sc2CC1`, the “Percent Effect” value (10 mM as filed; unlikely as a test dose) is 42.14% and 56.3% and 42.63%.

Regarding `Cc1cc(C)n(CC2CCCN2CCS(C)(=O)=O)n1` (centres undefined), the “Percent Effect” value is reported as 6.268%.

As to `CN1CCN(C(=O)[C@H]2CC[C@@H]3[C@@H](CCN3Cc3nccs3)O2)CC1`, the “Percent Effect” value worked out at -3.61%. With `Cc1cccc(-c2noc([C@@H]3Cc4nc[nH]c4CN3)n2)c1`, where the note is “10 mM as filed; unlikely as a test dose”, the “Percent Effect” value was 77.23% and 75.76%. With `Cn1cnc2c1CCN(c1ccnc(-c3ccccc3)n1)C2`, the “Percent Effect” value (10 mM as filed; unlikely as a test dose) was 23.08% and 36.96% and 19.93%. Turning to `CC(=O)N1CCCC1c1ccc(C(=O)N2CCOCC2)s1` (centres undefined), the “Percent Effect” value is 9.227%. For `CC(C)COCCCNC(=O)NCC(O)c1cccc(F)c1` (centres undefined), the “Percent Effect” value was 2.496%. Same read-out and setting: the value for `COc1ccc(S(=O)(=O)N2C[C@@H]3CN(C)CCO[C@@H]3C2)cc1` was 1.798%; that for `NC(=O)N1CCC2(CC1)CC(=O)N(CC1CCCO1)c1ccccc12` (centres undefined) was 6.567%; that for `O=C1C(NCc2nnc3n2CCCC3)CCCN1c1ccccc1` (centres undefined) was 6.53%. The same measure, in the same setting: as for `Cc1noc(C)c1CN(C)C(=O)NC1CCCN(S(C)(=O)=O)C1` (centres undefined), the figure is 9.671%. On the same count and under the same terms, the value for `CN1CCC(c2cccc(-c3cccc(C(=O)O)c3)n2)CC1` was 10.86%.

`CCOCC1CN(C(=O)c2ccncn2)Cc2cnn(CC)c21.O=C(O)C(F)(F)F` (centres undefined): the “Percent Effect” value was determined as -5.589%. On the same count and under the same terms, the value for `Cc1cn2c(n1)C(CNCc1cccc3c1OCO3)CCC2` (centres undefined) was 10.56%; that for `COc1cccc(-c2cc(C3CCCNC3)ccn2)c1` (centres undefined) was 10.99%; that for `CCn1ncc2c1CCCC2NCc1ccc(OC)c(C)c1` (centres undefined) was 1.069%.

As for `CC1CCN(S(=O)(=O)NCc2ccccc2Cn2cccn2)CC1`, the “Percent Effect” value is reported as 3.533%. As to `Cc1cc(C)n(C(=O)Cn2nc(C)c(I)c2C)n1`, the “Percent Effect” value was -1.053%. Still for that read-out and setting: as for `CCc1cnc(N2CCc3cc(C(=O)NC)c(N(C)C)nc3CC2)nc1.O=C(O)C(F)(F)F`, the figure is 0.8439%. With `CN(C)CC(C)(O)CNC(=O)Nc1sc2ccccc2c1Cl` (centres undefined), the “Percent Effect” value (10 mM as filed; unlikely as a test dose) was 52.95% and 62.95% and 63.37%.

For the compound `CC[S+]([O-])CCc1nc(CC(C)C)nn1-c1ccc2c(c1)OCCO2` (centres undefined), the “Percent Effect” value (10 mM as filed; unlikely as a test dose) is 61.59% and 54.31%. Same read-out and setting: the value for `Cc1cccc2sc(NC(=O)CN3CCCC(O)(CO)C3)nc12` (centres undefined) was -25.02% and -31.47%; that for `O=C(O)C1CCN(c2ccc(Sc3ccc(Br)cc3)nn2)CC1` was -3.247% and -5.657%. For the compound `CN(C)c1ncc(-c2cncnc2)c(C2CNCCO2)n1.Cl` (centres undefined), the “Percent Effect” value stood at -2.536%. Take `O=C(CC1CC1)N1CCCn2nnc(CNc3ncccn3)c2C1`: the “Percent Effect” value was 2.773%.

Regarding `CCCc1ncc(CNC2(c3ccc(Cl)cc3)CCC2)cn1`, the “Percent Effect” value is reported as 9.707%. Turning to `Cc1ccccc1OC1CCN(S(=O)(=O)c2c(C)n[nH]c2C)CC1`, the “Percent Effect” value came out at 0.8951%. For `COc1ncccc1CN1CCC2(CC1)CC(OCC1CC1)CO2.O=C(O)C(F)(F)F` (centres undefined), the “Percent Effect” value is given as 8.839%.
